Hits are enriched below; roughly 19% of the tested compounds scored in any of these assays.
IL1B secr inh: qHTS for Inhibitors of Inflammasome Signaling: IL-1-beta AlphaLISA Primary Screen. 360,000 compounds, 4.7% hits. THP-1 LPS/ATP IL-1B secretion, AlphaLISA, 16 h; active compounds read low. AID 743279, 2014. activity change, % at 57.5 µM; in the data active = activity change below about -50%; inconclusive = mostly about -30% to -49%
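THP-1 cells pretreated 1 hr with compounds (up to 57.5 uM final), then stimulated with LPS (250 ng/mL final) plus ATP (1.25 mM final); secreted IL-1B measured by AlphaLISA after 16 hr, decreased signal indicating inhibition.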
HT1080 IDH1KD tx: qHTS for induction of synthetic lethality in tumor cells producing 2HG: qHTS for the HT-1080-IDH1KD cell line; 360,000 compounds, 2% hits; AID 686971, 2013; HT-1080 IDH1 knockdown viability, ATP luminescence, 48 h; Potency, µM (highest dose often 46.1 µM), without a hit: at the top dose activity, negative = toxicity, actives largely listed as cytotoxic;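 note: potency is the fitted concentration of half-maximal effect; 0% = DMSO wells and -100% = cell-free medium wells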
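Luminescent ATP read-out (CellTiter-Glo, 10 min at room temperature) after 48 h compound exposure at 37 °C gave viability of IDH1-knockdown HT-1080 cells. Activity was normalised to DMSO and cell-free wells, then fitted as concentration-response curves.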
HT1080NT lethal: qHTS for induction of synthetic lethality in tumor cells producing 2HG: qHTS for the HT-1080-NT fibrosarcoma cell line. AID 686970, 2013. HT-1080-NT fibrosarcoma viability, CellTiter-Glo ATP luminescence, 48 h. Potency, µM (series often up to 46.1 µM), inactives show at the highest dose activity, negative = less viability, actives largely listed as cytotoxic. 360,000 compounds, 1.6% hits;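 note: NT is the 2HG producing partner of a matched IDH1 knockdown line; potency is the fitted concentration of half-maximal effect; 0% = DMSO-treated cells and -100% = media-only wells without cells; nearly all actives have a fitted effect of over 55% in size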
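A 48-hour cytotoxicity screen used HT-1080-NT cells plated 2 hours before compound delivery. ATP-based CellTiter-Glo luminescence measured viability, normalized to DMSO and no-cell controls.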
TDP1 cell CPT: qHTS for Inhibitors of human tyrosyl-DNA phosphodiesterase 1 (TDP1): qHTS in cells in presence of CPT | chicken DT40 Tdp1-/-;hTDP1 cells + 20 nM CPT, ATP luminescence, 48 h | Potency, µM (series often up to 46.2 µM), for inactives: at the top dose activity change, negative = growth inhibition, most hits filed as inhibitors | 420,000 compounds, 12% hits | AID 686979, 2013; note: potency is the fitted concentration of half-maximal effect; nearly all actives have a fitted effect of over 55% in size
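Cell growth measured by CellTiter-Glo luminescence after a minimum 48 h, 37 C compound exposure with 20 nM CPT in Tdp1-knockout DT40 cells stably expressing hTDP1, seeded 400/well; qHTS titration format.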
ELG1 DNA repair: qHTS screen for small molecules that inhibit ELG1-dependent DNA repair in human embryonic kidney (HEK293T) cells expressing luciferase-tagged ELG1; HEK293T ELG1-luciferase reporter, luminescence, 16 h; DNA damage induced by 5-fluorouridine; AID 504467, 2011; Potency, µM (titrated, usually from 46.1 µM), inactives show at the top dose activity change, negative = inhibition, usual class: inhibitors; 330,000 compounds, 2.3% hits; note: potency is the fitted concentration of half-maximal effect; nearly all actives have a fitted effect of over 55% in size
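Step one: seed 2,000 cells per well. Step two: pin-transfer compound or DMSO alongside 5-fluorouridine. Step three: incubate 16 hr, 37 °C, 5% CO2. Step four: add ONE-Glo, wait 30 min, read luminescence.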
TDP1 cell noCPT: qHTS for Inhibitors of human tyrosyl-DNA phosphodiesterase 1 (TDP1): qHTS in cells in absence of CPT; Potency, µM (top dose mostly 46.2 µM), for the others: at the highest dose activity change, negative = growth inhibition, actives largely listed as inhibitors; 420,000 compounds, 15% hits; AID 686978, 2013; DT40 Tdp1-/- hTDP1 cells, no CPT, ATP luminescence, 48 h; note: potency is the fitted concentration of half-maximal effect; nearly all actives have a fitted effect of over 55% in size
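Growth of hTDP1-complemented DT40 Tdp1-knockout cells is measured by ATP luminescence after at least 48 hr compound exposure at 37 °C, with DMSO substituting for the 20 nM CPT used in the parallel screen.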
* marks the source's active call; other numbers are inactive results; ? = inconclusive; nt = no result given; [ ] = remark or other dose. Unless noted, calls come from the whole dose curve; as a rule, active = well fitted curve in the direction sought with a large enough effect; inconclusive = small, poorly fitted or top-dose-only effect, or another doubt; inactive = no such curve, though single readings can be large; an effect the other way counts as inactive or inconclusive. Unless noted, % is set by controls: 0 for no effect and ±100 for the full control effect.

SMILES	IL1B secr inh	HT1080 IDH1KD tx	HT1080NT lethal	TDP1 cell CPT	ELG1 DNA repair	TDP1 cell noCPT
O=C(CSc1nnc2scc(-c3ccc(Cl)cc3)n12)Nc1ccccc1F	nt	nt	nt	-19%	nt	?
CCOC(=O)C1(CC2CCCCO2)CCN(Cc2ccccc2-c2ccco2)CC1 (stereo unspecified)	40	10%	4%	?	1%	21µM*
C=CCn1cnc2c(nnn2Cc2ccc(F)cc2)c1=O	15	10%	?	-11%	2%	-15%
Cc1ccccc1CCNC(=O)c1ccc(NC(=O)N2CC(C)Sc3ccccc32)cc1 (stereo unspecified)	nt	nt	nt	18µM*	nt	7.3µM*
Cc1ccc(-c2cc(C(=O)N(Cc3ccc(C(C)(C)C)cc3)Cc3ccco3)no2)cc1	nt	nt	nt	18µM*	nt	13µM*
CC(O)CN1C(=O)C(CC(=O)Nc2ccc(Cl)cc2)SC1=Nc1ccccc1 (stereo unspecified)	-56*	?	?	?	-5%	26µM*
Cc1cccc(C(=O)NCC(=O)NC2CCN(Cc3ccccc3)CC2)c1	-8	-3%	-5%	2%	nt	-21%
Cc1ccc(S(=O)(=O)c2cc3c(=O)n4ccccc4nc3n(CCc3ccccc3)c2=N)cc1	6	6%	8%	?	?	16µM*
CC(C)(C)n1nnnc1C(c1ccccc1)N1CCN(CCN2CCOCC2)CC1 (stereo unspecified)	11	18%	16%	2%	nt	-19%
CCOC(=O)N(C)c1c(CC)nc2c(OCc3ccc(F)c(F)c3)cccn12	-7	-1%	2%	?	nt	21µM*
CCCCN(CC)C(=O)c1cc2c(=O)n3cccc(C)c3nc2n1C	nt	nt	nt	?	nt	16µM*
O=C(c1ccco1)N1CCN(c2ncnc3c2oc2ccccc23)CC1	-5	0%	-1%	21µM*	?	13µM*
Cc1cc(C)c(C)c(OCCCCN(C)Cc2ccccc2)c1	-19	-18%	-21%	?	-13%	21µM*
O=C(CSc1ccc(-c2nc3ccccc3[nH]2)cn1)Nc1ccc(S(=O)(=O)NC2CC2)cc1	11	-10%	-19%	26µM*	10%	21µM*
Cc1cccc2c(N=Nc3ccccc3)c(O)[nH]c12	20	-23%	-30%	-3%	?	-2%
CCOC(=O)c1ccc(NC(=S)NC(=O)c2cncc(Br)c2)cc1	22	7%	8%	-19%	23%	-15%
CCN(CCCNC(=O)c1cc2c(=O)[nH]c3ccc(C)cc3c2s1)Cc1ccccc1	nt	nt	nt	7.3µM*	nt	4.6µM*
Cc1sc(NC(=O)CSc2nnc(C(C)C)n2C)c(C#N)c1C	0	-6%	-4%	-8%	-10%	-4%
Cc1cccc(CNC(=O)C2CCC(=O)N(Cc3ccccc3F)C2)n1 (stereo unspecified)	-7	-7%	0%	-14%	16%	-9%
Cn1c(=O)oc2cc(S(=O)(=O)N3CCC(C(=O)N4CCN(c5ccc(Cl)cc5)CC4)CC3)ccc21	nt	nt	nt	2.1µM*	nt	2.3µM*
CNC(=O)c1c(NC(=O)c2ccc(S(=O)(=O)N3CCCC(C)C3)cc2)sc2c1CCC2 (stereo unspecified)	nt	nt	nt	21µM*	nt	18µM*
CCn1c(SCC(=O)NNC(=O)c2ccc(C)cc2)nnc1C(C)C	1	-8%	-6%	?	-1%	10µM*
N#Cc1ccc(CN2CCCC3(CCN(C(=O)c4ccncc4)CC3)C2)cc1	nt	nt	nt	-1%	nt	-12%
COc1ccc(/C=C/C(=O)NCC(=O)N/N=C(/CCC(=O)O)c2ccccc2)cc1	22	-2%	0%	0%	-1%	2%
CCOC(=O)c1sc2nc(C)nc(NCc3ccccc3OC)c2c1C	-30	1%	2%	23µM*	?	?
SMILES	IL1B secr inh	HT1080 IDH1KD tx	HT1080NT lethal	TDP1 cell CPT	ELG1 DNA repair	TDP1 cell noCPT
COC(=O)[C@H](CC(C)C)NS(=O)(=O)c1ccc(F)cc1Br	27	13%	7%	-19%	nt	?
COc1ccc(NC(=O)CSc2nnc(-c3ccccc3C)n2N)cc1OC	1	-2%	5%	-8%	0%	-2%
CCn1c(C)nc2cc(S(=O)(=O)N3CCCC3)ccc21	0	0%	5%	-23%	?	?
CC(C)(C)OC(=O)N1CCC(c2c(C(=O)Nc3ccc4c(c3)OCCO4)cnn2-c2ccc(F)cc2)CC1	nt	nt	nt	?	nt	18µM*
CC(C)C[C@H]1CN([C@@H](Cc2ccccc2)CN2CCCC2CN2C(=S)NC[C@@H]2Cc2ccccc2)C(=S)N1CC1CCCCC1 (stereo partly specified)	-7	13%	-3%	6.5µM*	nt	7.3µM*
COc1ccc(NC(=S)N(CCCN2CCC(C)CC2)Cc2cccs2)cc1Cl	?	?	?	26µM*	13%	18µM*
Cn1c(=O)c2c(nc(NCCNC(=O)c3ccco3)n2Cc2ccc(Cl)cc2Cl)n(C)c1=O	-7	-2%	0%	?	?	?
Cc1cc(C)cc(NC(=O)CN2C(=O)COc3ccc(S(=O)(=O)N4CCCC4)cc32)c1	-7	-8%	-10%	?	7%	?
COC(=O)c1c(NC(=O)c2ccccc2N(C)S(=O)(=O)c2ccccc2)sc2c1CCCC2	20	?	?	16µM*	?	15µM*
CCCc1nn2c(=O)cc(COC(=O)c3ccccc3NC(=O)c3cccs3)nc2s1	nt	nt	nt	-11%	nt	-11%
Cc1c(NC(=O)/C(C#N)=C/c2ccc(-c3ccc(Cl)c(Cl)c3)o2)c(=O)n(-c2ccccc2)n1C	-52*	19%	5%	18µM*	21µM*	13µM*
Cc1ccc(-n2nc3c(SCCN4CCOCC4)nnc(C)c3c2C)cc1	-25	0%	1%	?	?	?
COc1ccc2nc(C)c3cc(C)oc3c2c1	-24	13%	3%	-11%	3%	-15%
CC(C)CN1CCC2(CC1)CCN(C(=O)c1csnn1)CC2	nt	nt	nt	-1%	nt	?

Compound activity (PubChem BioAssay)
